Assay outcomes (PubChem)
Hits are enriched below; roughly 9.2% of the tested compounds scored in any of these assays.
FLuc modulator = inhibits or activates purified firefly luciferase, miR-21 counter-screen | P08659 | purified FLuc, Km substrates, luminescence inhibition | Potency, µM (series often up to 57.5 µM), without a hit: top-dose activity change, negative = inhibition, actives largely listed as inhibitors | 360,000 tested, 6.9% active;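 further: plate controls were vehicle for no effect and reference inhibitor for full effect; nearly all actives have a fitted effect of over 55% in size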
Target sequence (P08659 whole entry, looked up): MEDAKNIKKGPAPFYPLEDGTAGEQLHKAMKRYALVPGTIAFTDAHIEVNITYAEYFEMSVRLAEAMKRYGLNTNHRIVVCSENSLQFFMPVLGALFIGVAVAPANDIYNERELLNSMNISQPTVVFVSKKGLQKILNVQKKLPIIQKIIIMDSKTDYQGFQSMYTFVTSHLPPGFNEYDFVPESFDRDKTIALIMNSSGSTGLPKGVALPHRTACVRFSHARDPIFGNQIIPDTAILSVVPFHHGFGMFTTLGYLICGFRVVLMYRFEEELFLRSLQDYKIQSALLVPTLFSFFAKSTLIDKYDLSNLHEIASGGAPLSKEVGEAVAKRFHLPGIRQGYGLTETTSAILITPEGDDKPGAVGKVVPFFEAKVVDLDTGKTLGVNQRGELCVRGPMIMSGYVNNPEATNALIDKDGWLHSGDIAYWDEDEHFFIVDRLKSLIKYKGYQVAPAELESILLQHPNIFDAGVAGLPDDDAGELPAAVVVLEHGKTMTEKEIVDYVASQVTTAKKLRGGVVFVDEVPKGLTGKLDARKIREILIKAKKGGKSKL
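Purified P. pyralis luciferase, 10 nM final, with Km-level 10 uM D-luciferin and 10 uM ATP in 50 mM Tris acetate pH 7.5, 10 mM Mg acetate, 0.01% Tween-20, 0.05% BSA; 6-point qHTS titration about 60 µM downward; luminescence read.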
ELG1 genotox = induces genotoxicity in HEK293T cells with luciferase-tagged ELG1; HEK293T ELG1-luciferase reporter, luminescence, 16 h; 330,000 tested, 1.3% active; Potency, µM (titrated, usually from 46 µM), for the others: top-dose activity change, positive = activation, usual class: activators; AID 504466; further: % of control where 0% means no effect; nearly all actives have a fitted effect of over 60% in size
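16 hr compound incubation (37 °C, 5% CO2) of HEK293T cells carrying luciferase-tagged ELG1; luciferase then measured by ONE-Glo luminescence after 30 min at RT.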
Rab9 promoter act = Rab9 promoter activation; Huh7 Rab9 promoter-luciferase reporter, luminescence, 24 h; Potency, µM (highest dose often 9.22 µM), for inactives: top-dose activation, negative = inhibition, actives largely listed as activators; 320,000 tested, 2.8% active; AID 485297; further: % of control where 0% means no effect; nearly all actives have a fitted effect of over 60% in size
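Luciferase signal after 10 min detection reagent at ambient indicates Rab9 promoter upregulation; stably transfected Huh7 cells were treated 24 h with compound in DMSO at 37 °C, 5% CO2.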
NPC1 prom act = activates the NPC1 promoter; AID 485313; Potency, µM (highest dose often 9.22 µM), without a hit: at the top dose activation, most hits filed as activators; 320,000 tested, 2.4% active; Huh7 NPC1 promoter luciferase reporter, 24 h; further: % of control where 0% means no effect; nearly all actives have a fitted effect of over 60% in size
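Luciferase expression driven by the NPC1 promoter was measured in stably transfected Huh7 cells after a 24 h compound incubation, using a luciferase reagent and a luminescence read.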
SMN2 splice enh = SMN2 splice variant enhancement; HEK293 SMN2-luciferase splicing reporter, luminescence, 30-36 h; AID 1458; Potency, µM (doses to about 46.1 µM), without a hit: at the highest dose activity change, positive = activation, most hits filed as activators; 210,000 tested, 2.8% active; further: % of control where 0% means no effect; nearly all actives have a fitted effect of over 55% in size
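HEK293 cells carry an SMN2 minigene-luciferase reporter in which exon 7 inclusion puts luciferase in frame. Cells were seeded at 2000 cells/well, attached for 10-12 hours, then exposed to compounds for 30-36 hours at 37C before ONE-Glo luminescence.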
ELG1 repair inh = inhibitors of ELG1-dependent DNA repair in HEK293T cells | 330,000 tested, 2.3% active | HEK293T ELG1-luciferase reporter, luminescence, 16 h; DNA damage induced by 5-fluorouridine | AID 504467 | Potency, µM (doses to about 46.1 µM), inactives show at the top dose activity change, negative = inhibition, usual class: inhibitors; further: on the % scale 0 is the no-effect control and ±100 the full control effect; nearly all actives have a fitted effect of over 55% in size
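5-Fluorouridine DNA damage + compound/DMSO, 2,000 cells/well, 16 h, 37 °C/5% CO2. ONE-Glo, 30 min RT, luminescence. Readout = decrease in reporter signal.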
Numbers without * were called inactive; ? = inconclusive; / = no result given; [ ] = remark or other dose. The call rests on the fitted dose curve; in most records, active means well fitted curve in the direction sought with a large enough effect; inconclusive means small, poorly fitted or top-dose-only effect, or another doubt; inactive means no such curve, though single readings can be large; an effect the other way counts as inactive or inconclusive. Potency means the concentration at half of the fitted maximal effect.

SMILES | FLuc modulator | ELG1 genotox | Rab9 promoter act | NPC1 prom act | SMN2 splice enh | ELG1 repair inh
COc1ccc(-n2c(SCC(=O)NCc3ccc(Cl)cc3)nc3ccsc3c2=O)cc1 | -12.6% | / | / | / | / | /
CCCc1ccc(-c2csc(NC(=O)C3=COCCO3)n2)cc1 | / | 11.5% | 1.26µM* | 1.12µM* | / | ?
Cc1ccc(NC(=O)NCCN2C(=O)C3C4C=CC(C4)C3C2=O)cc1 (centres undefined) | 16.9µM* | 7.31µM* | 1.58µM* | 2.51µM* | 11.2µM* | ?
COc1cc2c(cc1OC)C1O[C@](c3ccsc3)(C2)OC2=C1C(=O)OC1(CCCCC1)C2 | -0.7%[11.5 µM] | / | 4.4%[1.84 µM] | -3.8%[1.84 µM] | / | /
CCCOc1ccc(CSc2n[nH]c(C)n2)cc1 | 19µM* | ? | 2.82µM* | 2.82µM* | / | ?
CC(=O)Nc1ccc(/C(C)=N/NS(=O)(=O)c2ccc(C)cc2)cc1 | 2.9% | 0.7% | 0.1% | -1.6% | -18.2% | 1.8%
Cc1cc2ncc(-c3cccs3)nc2cc1C | 0.338µM* | ? | 3.98µM* | 0.891µM* | / | ?
Nc1cc(Nc2ccc(Br)cc2)nc(N)n1 | 13.5µM* | ? | ? | 3.55µM* | / | ?
COc1cc(OC)c(NC(=O)N2CCC(CN3CCCC3)CC2)cc1Cl | -0.4% | / | / | / | / | /
Cc1ccccc1C(=O)NC1CCCCCCC1 | 12µM* | 16.4µM* | 2.51µM* | 2.82µM* | / | ?
CCC(=O)N1CCc2cc(S(=O)(=O)NC(CC(C)C)C(=O)NCc3ccc(F)cc3)ccc21 (centres undefined) | -6.7% | / | / | / | 3.2% | /
Cn1cnc2cc(OC(=O)c3ccccc3)ccc21 | 19µM* | 3.6% | -6.7% | -1.9% | 19.6% | 11.3%
Cn1c(SCC(=O)c2ccccc2)nnc1-c1cccc(N)c1 | 23.9µM* | ? | ? | 25.4% | 16.6% | ?
C/C(=N\NC(=O)c1c[nH]c2ccccc12)c1ccc(C)o1 | ? | 16.7% | 24.1% | 10.3% | 3.0% | ?
CCn1c(SCC(=O)Nc2ccc(-c3nc4ccc(C)cc4s3)cc2)nnc1-c1ccccc1 | ? | ? | 0.631µM* | ? | 0.562µM* | ?
Cc1nc2ccccn2c(=O)c1NC(=O)c1ccc(F)c(F)c1 | 3.7% | / | / | / | / | /
CCC(C(=O)OCC(=O)Nc1ccc(SC(F)F)cc1)c1ccccc1 (centres undefined) | -16.7% | 8.4% | -0.7% | -4.0% | -10.2% | 8.4%
Cc1nnc(SCC(=O)Nc2ccccc2NC(=O)CSc2nnc(C)s2)s1 | -1.4% | / | / | / | -9.8% | /
Cc1cccc(NC(=O)c2sc3nc(-c4ccccc4)cn3c2C)n1 | ? | -5.8% | 0.6% | 16.2% | -53.3% | 18.4µM*
CC(=O)Nc1ccc2nc(NC(=O)CS(=O)(=O)c3ccccc3)sc2c1 | ? | 1.5% | -7.6% | 2.4% | / | 4.2%
O=C(COc1ccc(-c2nnco2)cc1)Nc1cc([N+](=O)[O-])ccc1F | / | 1.3% | / | / | / | -1.0%
COc1ccc(NC(=S)N2CCN(c3ccc([N+](=O)[O-])cc3)CC2)cc1OC | -12.2% | 0.2% | -4.1% | -12.2% | -29.2% | 13µM*
COc1cnc(-c2ccccn2)nc1N(C)c1ccccc1 | 10.7µM* | 21.3% | 1.3%[1.84 µM] | -0.2% | / | ?
Cc1cccc(NC(=O)C2CCCN(S(=O)(=O)c3cccc4nonc34)C2)c1C (centres undefined) | -3.3% | / | / | / | -11.0% | /
COc1ccccc1NS(=O)(=O)c1cccc(NC(=O)Nc2ccccc2)c1 | ? | -5.2% | -0.3% | -2.3% | -29.0% | ?
SMILES | FLuc modulator | ELG1 genotox | Rab9 promoter act | NPC1 prom act | SMN2 splice enh | ELG1 repair inh
CN(CC(=O)Nc1ccc(F)c(F)c1F)C(=O)CC1CCCCC1 | -1.5% | 1.0% | -1.6% | -4.7% | / | 0.0%
O=C(NCCc1ccc(F)cc1)c1ccc(NS(=O)(=O)c2ccc3[nH]c(=O)[nH]c3c2)cc1 | -0.3% | 2.2% | 0.8% | 0.6% | / | 2.8%
O=C(CSCc1ccccc1)N1CCN(c2ccccc2)CC1 | 23.9µM* | ? | ? | ? | 12.6µM* | ?
Cc1ccc(Nc2nc(CSc3nnc(-c4cccnc4)n3-c3ccccc3F)cs2)cc1 | 2.39µM* | 3.7% | 3.6% | 8.6% | 18.1% | ?
COc1cccc(C2C(C(=O)Nc3ccc(C)cc3C)=C(C)Nc3c(C(=O)Nc4cccc(C)c4)cnn32)c1OC (centres undefined) | 3.2% | / | / | / | / | /
O=C(Cc1ccccc1[N+](=O)[O-])NCc1ccc(Cl)cc1Cl | 6.01µM* | ? | 3.55µM* | 3.98µM* | / | ?
Cc1ccc(NC(=O)Cn2nnnc2-c2ccccc2N)cc1 | -11.1% | / | / | / | 4.4% | /
CCN(CC(=O)NC(=O)Nc1ccccc1F)Cc1ccccc1 | 2.5% | 18.3µM* | 1.1% | -8.2% | / | 17.5%
Nc1ccccc1SCC(=O)Nc1nccs1 | -0.9% | -3.5% | -1.9% | -6.6% | / | 18.4%
COc1cnc(-c2ccccn2)nc1Sc1ccccc1 | ? | -11.9% | 3.2% | -12.4% | -108.7% | ?
COc1ccc(N2CCN(c3ncnc4c3cnn4-c3ccc(C)c(Cl)c3)CC2)cc1 | 4.7% | / | / | / | / | /
COC(=O)C1=C(C)NC(=O)/C1=C\c1cc(C)n(-c2c(C)cccc2C)c1C | -2.8% | 6.8% | 4.8% | -1.9% | -40.6% | -14.8%
Cc1cc(-c2cccs2)n[nH]1 | 2.9%[2.3 µM] | 1.4% | 3.3% | 1.6% | 17.8% | 3.9%
Fc1ccc(NCc2ccccc2-c2nnc(-c3ccccc3Cl)o2)cc1 | 6.01µM* | / | / | / | 6.0% | /
Oc1ccc(N=Nc2n[nH]c(-c3ccccc3)n2)cc1 | 3.79µM* | 8.2µM* | 1µM* | 1.58µM* | ? | ?
COc1cc(/C=N/NC(=O)c2ccncc2)ccc1OCc1cnc(Cl)s1 | 2.9% | 16.6% | -1.5% | 0.5% | 12.6µM* | ?
CC1(C)CC(=O)C(C(C2=C(O)CC(C)(C)CC2=O)c2cccs2)C(=O)C1 (centres undefined) | 16.9µM* | 3.0% | -1.2% | -4.4% | / | 14.2%
CS(=O)(=O)N1CCC2(CCCN(Cc3ccccc3)C2)CC1 | / | / | / | / | -16.0% | /
COc1ccc(-c2cc(C(=O)NCCc3ccc(S(N)(=O)=O)cc3)c3ccccc3n2)cc1 | 7.57µM* | -16.5% | 26.0% | 4.3% | -12.2% | ?
O=C(NN=C1CCCC1)c1n[nH]c2c1CCC2 | ? | ? | 24.3% | 13.3% | / | ?
Cc1cc(C)n2nc(CNC(=O)c3cccc(Cl)c3)nc2n1 | -4.8% | / | / | / | -9.9% | /
CCOc1ccccc1N1CCN(C(=O)CCCN2C(=O)c3cccc4cccc(c34)C2=O)CC1 | 1.1% | -5.1% | -1.7% | -0.1% | 0.1% | 23.1µM*
NC(=O)c1ccsc1NC(=O)COc1ccccc1 | 12µM* | 8.91µM* | 3.16µM* | ? | 12.6µM* | ?
Cc1cccc(C(=O)n2c(=S)nc3ccccn32)c1 | 0.477µM* | ? | 0.447µM* | 0.562µM* | 4.47µM* | ?
